Consider 14 molecules from PubChem BioAssay (NCI).

What all share (experiment): NCI-60 one-dose screen, 48 h (100 = growth as untreated, 0 = no growth, -100 = all killed)
Common to all, as to settings: 10 µM unless noted

For assay [1], the system named is RPMI-8226 leukemia.
The test system of assay [2] is OVCAR-8 ovarian.
Assay [3] deals with OVCAR-5 ovarian.
Assay [4] has as its system OVCAR-4 ovarian.
Assay [5] relates to SK-OV-3 ovarian.
In assay [6] the test system is OVCAR-3 ovarian.
For assay [7], the system named is HS 578T breast.
Assay [8] deals with NCI/ADR-RES ovarian.
Assay [9] concerns T-47D breast.
For assay [10], the system named is IGROV1 ovarian.

Structures are written as SMILES. Compounds without any hit were thinned out: in the full panel of roughly 83,000, 20% have a hit.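 Cell lines were cultured in 96-well plates, exposed to a single compound concentration, and assessed for percent growth 48 hours later.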 Unmarked numbers belong to inactive results. Calls of active or inactive are those of the source. Rule for the calls: active = growth percent below 10; inactive = the rest.

Regarding `O=C(Nc1ccc(F)cc1F)c1cc(Cl)ccc1O`, the growth in assay [1] was 1.46% (active); in [2], 10.6%; in assay [3], 15.3%; in assay [4], 16.6%; in assay [5], -11.2% (active); in assay [6] it was 7.98% (active). In addition, the growth in [7] is 9.26% (active); in assay [8], 7.62% (active); in [9], -12.4% (active).

`CC(C)C[C@H](C(=O)N[C@@H](C)C(N)=O)N1CC=CCN(O)S1(=O)=O`: the growth in [1] is 106% [5 µM]; in assay [2] it was 96.4% [5 µM]; in assay [3], 99.3% [5 µM]; in assay [4] it was 106% [5 µM]; in assay [5] it was 108% [5 µM]; in assay [10], 120% [5 µM]. The growth was 110% [5 µM] in [6], 105% [5 µM] in [8] and 103% [5 µM] in assay [9].

As for `O=C1OC(c2ccccc2)(c2ccccc2)c2ccsc21`, the growth in assay [1] was 89.1%; in assay [2], 101%; in [3], 95.7%; in [4], 107%; in assay [5] it was 102%; in [10], 107%. Further, the figures for the growth in assay [7], in assay [8] and in assay [9] were 103%, 115% and 104%, respectively.

With `COc1ccc(-c2nc(N3CCN(C(=O)C4CCCCC4)CC3)c3c4c(sc3n2)CCCC4)cc1`, the growth in assay [1] is 2.49% (active); in assay [2], -44.7% (active); in assay [3], 35.6%; in [4], -85.4% (active); in assay [5], 81%; in assay [10], 33.7%. Also, the growth in [7] is 12.8%; in assay [8] it was 84.2%; in [9], 3.68% (active).

Consider `COc1cc2cc3c(=O)n4c(cc5cc(OC)ncc54)c(=O)n3c2cn1`, for which the growth is 98% in assay [1]; 112% in [2]; 110% in assay [3]; 114% in assay [4]; 113% in [5]; 95.8% in [10]. The growth in [7] was 104%; in assay [8] it was 108%; in assay [9] it was 95.2%.

On to `O=C(/C=C/c1cccc(Cl)c1)OCc1ccc2cc1OCC#C/C=C\C#CCO2`, for which the growth in assay [1] was 83.8%; in [2] it was 98.2%; in [3], 108%; in [4], 95.6%; in [5], 105%; in assay [10], 92.2%. The growth is 101% in assay [7], 96.8% in assay [8] and 84.8% in assay [9].

Take `Cn1nc(C(C)(C)C)cc1NC(=O)Cc1ccc(/C=C2\C(=O)Nc3ccccc32)cc1`: the growth is 28.7% in assay [1]; 54.6% in assay [2]; 107% in assay [3]; 47.6% in [4]; 60.7% in assay [5]; 59% in [10]. Also, the growth was 74.7% in assay [7], 66.9% in assay [8] and 14.9% in [9].

As to `Cc1cc(Nc2ccc(OCc3ccccc3)cc2)nc2cc(O)ccc12`, the growth is 6.65% (active) in [1]; 57.1% in assay [2]; 84.3% in assay [3]; 44.5% in assay [4]; 86.9% in assay [5]; 41.3% in [6]. The growth was 106% in assay [7], 75.7% in assay [8] and 69.8% in [9].

Turning to `Oc1ccc(-c2nc(-c3ccc4oc5ccc(-c6[nH]c(-c7ccc(O)cc7)nc6-c6ccccc6)cc5c4c3)c(-c3ccccc3)[nH]2)cc1`, the growth in [1] was 19.8%; in assay [2], 72.8%; in [3], 74.3%; in [4] it was 52.9%; in assay [5] it was 87%; in assay [6], 43.6%. The growth in assay [7] is 66.8%; in [8] it was 72.3%; in assay [9], 46.8%.

As for `Cc1nc2ccccc2c(/C=C/c2ccccc2)c1C(=O)/C=C/c1ccc(Cl)cc1`, the growth in [1] is -36.5% (active); in assay [2] it was 20.9%; in assay [3] it was 14.2%; in [4], 26.5%; in assay [5] it was 84.3%; in assay [10] it was 14.9%. In addition, the growth in assay [6] was -40.5% (active); in assay [8], 9.61% (active); in assay [9] it was 13.4%.

With `O=C(Nc1ccc(Cl)cc1F)c1cc(F)ccc1O`, the growth was -23% (active) in [1]; 9.44% (active) in assay [2]; 27.8% in [3]; 11.2% in [4]; -4.5% (active) in assay [5]; 17.5% in [10]. The values for the growth in assay [6], in [8] and in assay [9] were 9.51% (active), 7.19% (active) and -8.15% (active), respectively.

For the molecule `CC(=O)n1cc(-c2c[nH]c3ccccc23)c(-c2ccc(Cl)cc2)n1`, the growth is 86.5% in assay [1]; 96.8% in assay [2]; 94.2% in [3]; 62% in assay [4]; 95.9% in assay [5]; 74.9% in assay [10]. Further, the growth in assay [6] is 90%; in assay [8], 86.4%; in [9], 72.7%.

Consider `CCOc1cc2c(cc1OCC)C(c1cc(C)c(O)c(C)c1)NCC2` (stereo unspecified), for which the growth in [1] is 77.5%; in [2] it was 92.2%; in assay [3], 97.6%; in assay [4], 95.9%; in [5], 101%; in assay [10], 101%. In addition, the growth in assay [6] is 101%; in [8], 84.4%; in [9], 91.6%.

For `COc1ccc(C2NCCc3c2[nH]c2ccccc32)cc1CN1CCN(c2ccc(F)cc2)CC1` (stereo unspecified), the growth in [1] was -10% (active); in [2] it was 24.6%; in [3] it was 64.8%; in assay [4], 65.3%; in assay [5] it was 88.8%; in assay [6] it was 66.8%. Further, the growth was 92.2% in assay [7], 54.7% in assay [8] and 54.6% in [9].
